Structures are written as SMILES. The campaign covered roughly 200,000 compounds. About 18,000 (9%) were called active. This excerpt belongs to a sample that is enriched for actives. Values without a mark were called inactive. Cut-off read from the data, not from the text of the source: active = inhibition above about 50%; inactive = the rest.

Inhibition data for 60 compounds are collected here from PubChem BioAssay AID1063 (University of Pittsburgh Molecular Library Screening Center, 2008).

A short description of this assay: antileishmanial activity against promastigotes – primary screen (AID 1063).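 Note: promastigotes grown with compound for 44 hours at 28 °C.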 Particulars: Leishmania major promastigotes, resazurin fluorescence viability; at 10 µM; stronger effect = higher value. On the technique in general: Resazurin is reduced to fluorescent resorufin, in cell work by metabolically active cells.
Take `Cc1ccc(Cl)cc1NC(=O)c1ccccn1`: the inhibition was -2.2%.

`CNS(=O)(=O)c1ccc(NC(=O)C2CC(=O)N(c3ccc(Cl)cc3)C2)cc1` (stereo not given): the inhibition was 13.6%.

For the compound `CCN(CC)C(=O)N(CC)Cc1ccccc1`, the inhibition is 0.88%.

Take `Cc1cc(C)c(C#N)c(SCC(=O)Nc2ccccc2)n1`: the inhibition is -5.68%.

Turning to `CCOCCCNC(=O)C(NC(=O)c1ccccc1O)c1ccccc1` (stereo not given), the inhibition is -1.57%.

With `O=C(CSc1ccc([N+](=O)[O-])cn1)Nc1ccc(N2CCOCC2)c(Cl)c1`, the inhibition is 8.08%.

Take `CC(=O)c1cccc(-n2nnnc2SCC(=O)NNC(=O)C2CCCCC2)c1`: the inhibition was -7.09%.

For `CC(C)CCC(C)NC(=O)c1ccc2nccnc2c1` (stereo not given), the inhibition is 11.2%.

Turning to `CCOC(=O)c1cc2c(n(-c3ccc(C)cc3)c1=O)CCCC2=O`, the inhibition is 15.4%.

As to `c1ccc2[nH]c(NCCN3CCOCC3)nc2c1`, the inhibition is 0.2%.

`COc1ccc(NS(=O)(=O)c2ccc(O)c(C(=O)OCC(=O)NC3CCCCC3)c2)cc1`: the inhibition is -3.84%.

As for `COc1ccccc1OCC(=O)OCn1c(SC)nnc(C)c1=O`, the inhibition is 58% (active).

Turning to `C/C(=N\NC(=O)c1cc2c(s1)CCC(C)C2)c1cccnc1` (stereo not given), the inhibition is 13%.

Take `CCOC(=O)C1CCN(C(=O)c2ccccc2N(C)S(=O)(=O)c2ccccc2)CC1`: the inhibition is 53.4% (active).

Take `CCOc1ccc(NC(=O)CN(C)CC(=O)Nc2cccc(Cl)c2C)cc1OCC`: the inhibition was 84.2% (active).

Consider `CCCn1c(SCC(=O)Nc2cccc(C(=O)OCC)c2)nnc1-c1ccoc1C`, for which the inhibition was 23.8%.

With `CC(C)NC(=O)NC(=O)CSc1nnc(-c2ccccc2F)n1N`, the inhibition is -1.13%.

Regarding `O=C(N1CCCC1)C12CC3CC(C1)CC(C(=O)N1CCCC1)(C3)C2`, the inhibition is -2.33%.

For `O=C(CSc1nc2ccc([N+](=O)[O-])cc2[nH]1)c1ccc(Cl)cc1`, the inhibition is -1.01%.

On to `Cc1ccc(-n2c(O)c(C=Nc3ccc(S(=O)(=O)Nc4ncccn4)cc3)c3ccccc3c2=O)cc1C`, for which the inhibition is -5.1%.

`COc1ccc(-c2cn3cccnc3n2)cc1`: the inhibition is 10.2%.

As for `Cc1c(C2=CCN(S(=O)(=O)c3ccc(Cl)cc3)CC2)c2ccccc2n1C`, the inhibition is 54.9% (active).

`O=C(NCc1ccco1)C1(c2ccc(Cl)cc2)CCCC1`: the inhibition is 76.6% (active).

As to `O=C(NCc1cccs1)c1cc(-c2ccccn2)nc2ccc(Br)cc12`, the inhibition is -5.05%.

On to `O=C(CSc1nnc(-c2ccncc2)o1)NCc1ccc(Cl)cc1`, for which the inhibition was -6.74%.

In the case of `O=C(CN1CCOCC1)Nc1ccccc1`, the inhibition was -4.08%.

`COc1ccc(-c2nn(-c3ccccc3)cc2/C=C\C(=O)Nc2ccc(C(=O)O)cc2)cc1`: the inhibition is -5.87%.

For the compound `O=C(Nc1cccc([N+](=O)[O-])c1)Nc1ccc(Cl)cn1`, the inhibition was -0.05%.

For `Cc1ccc(NC(=S)NCc2ccccc2Cl)c(C)c1`, the inhibition was 22.1%.

`CCC(=O)Oc1cccc(C(=O)Nc2ccc(-c3nnc(-c4ccco4)o3)cc2)c1`: the inhibition is 98.9% (active).

`COCC(C)n1c(C)cc(C(=O)COc2ccc(C)nc2[N+](=O)[O-])c1C` (stereo not given): the inhibition was 3.94%.

Regarding `COc1ccc(CCCc2nnc(SCc3nc4ccccc4c(=O)[nH]3)n2C)cc1`, the inhibition was -4.22%.

Take `COCCCNC(=S)NNC(=O)C(O)(c1ccccc1)c1ccccc1`: the inhibition was -3.7%.

Turning to `CCCCn1c(=S)[nH]c2ccccc2c1=O`, the inhibition was -2.23%.

For `CCOC(=O)C1CCN(C(=O)/C=C/c2cc(OC)c(OC)c(OC)c2)CC1`, the inhibition was 55% (active).

Consider `OCCC1CN(Cc2ccc(Oc3ncccn3)cc2)CCN1CCc1ccccc1` (stereo not given), for which the inhibition is 59.6% (active).

Regarding `CCOc1ccc(-n2c(O)c(/C=N/Nc3nnc(C)c(=O)[nH]3)c3ccccc3c2=O)cc1`, the inhibition is 3.53%.

As for `Cc1ccc2[nH]c(=O)c(CN3CCCCC3)c(-c3ccccc3)c2c1`, the inhibition was 6.53%.

In the case of `COc1cccc(/C=N\NC(=O)C2=NNC(=O)C2C)c1O` (stereo not given), the inhibition was -7.2%.

On to `CC(NCc1nc2ccccc2n1C)C12CC3CC(CC(C3)C1)C2` (stereo not given), for which the inhibition is 12.4%.

As for `N#CC1=C(N)OC2=C(C(=O)CCC2)C1C1CC=CCC1` (stereo not given), the inhibition was 4.1%.

For the compound `Cc1c(NC(=O)CSc2nnnn2-c2ccc(C(=O)O)cc2)c(=O)n(-c2ccccc2)n1C`, the inhibition is -3%.

Regarding `COc1ccccc1NC(=O)C[n+]1ccccc1`, the inhibition was -3.72%.

For the compound `Cc1ccc2[nH]c(=O)c(CN(CCCN(C)C)C(=O)Nc3cccc(Cl)c3)cc2c1`, the inhibition is 93.2% (active).

`COc1ccc(-c2nc3cnccn3c2NC(C)(C)CC(C)(C)C)cc1O`: the inhibition was 32.8%.

Turning to `CCN(CCn1cccn1)Cc1nc(-c2ccc(C(=O)OC)cc2)no1`, the inhibition is 5.81%.

With `CCC(C(=O)Nc1ccc(C(C)C)cc1)c1ccccc1` (stereo not given), the inhibition is -1.77%.

With `O=C(CN1C(=O)C2C3C=CC(C3)C2C1=O)Nc1nc(-c2ccccn2)cs1` (stereo not given), the inhibition is 97.2% (active).

Turning to `COC(=O)c1ccc(-n2cnc3ccccc32)nc1`, the inhibition is 25%.

`O=C(Cc1c(F)cccc1Cl)Nc1ccc(-n2cnnn2)cc1`: the inhibition is 1%.

With `O=C(OCC(=O)c1cccs1)c1ccc([N+](=O)[O-])o1`, the inhibition was 13.5%.

`Cc1nn(-c2ccccc2)c(Cl)c1/C=C/C(=O)c1ccc(O)cc1`: the inhibition is 44.1%.

In the case of `CCOc1cccc(/C=N/N2C(=O)CSC2=S)c1O`, the inhibition is 2.44%.

For the compound `COc1ccccc1CSc1ncc(-c2ccc([N+](=O)[O-])cc2)[nH]1`, the inhibition is 76.4% (active).

In the case of `Cc1nn(CC(=O)Nc2ccc(C#N)cc2)c(C)c1[N+](=O)[O-]`, the inhibition was -6.73%.

For the compound `COCCN(CCOC)S(=O)(=O)c1ccc(C(=O)Nc2nc3c(s2)CCc2ccccc2-3)cc1`, the inhibition is 78.1% (active).

Turning to `Cc1c(Br)c([N+](=O)[O-])nn1CC(=O)N1CCN(Cc2ccccc2)CC1`, the inhibition is 0.53%.

As for `O=C(COC(=O)c1ccncc1)c1ccccc1`, the inhibition was -4.89%.

Turning to `O=C(CCC(=O)OCc1ccc(Cl)cc1)Nc1ccccc1`, the inhibition is -2.39%.

With `N#C/C(=C(\O)CCl)c1nnc2n1CCCCC2`, the inhibition was -1.52%.

What is called inhibition is the drop in the measured response relative to a control, in per cent.
